Experiment [1] can be described thus: liver-stage malaria parasite growth inhibition, primary screen, cell-based, HepG2, luciferase luminescence, HepG2 viability (AID 624349; in the data active = parasite load remaining mostly below about 12%, no sharp cut-off; inactive = mostly above about 10%;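 note: 100% = mean of DMSO negative control wells on the same plate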). The settings on record: P. berghei liver stage in HepG2, luciferase luminescence, concentration not given here; parasite load remaining: stronger effect = lower value; viability: measured here: HepG2 viability without parasites.
Experiment [2] in a line: sensitizers of A549 cells to miR-34 induction, primary screen, imaging, A549 dox-inducible miR-34, nuclei and caspase counts (AID 1347080;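 active = compounds whose cell count with miR-34 switched on is under 0.7 times the count with it off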). The settings on record: A549 miR-34 inducible, Hoechst nuclei count, 48 h.
A short description of experiment [3]: hESC survival regulators, cell-based (AID 493140).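 Note: cells exposed to compounds for four days before counting.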 The settings on record: human embryonic stem cell survival screen; stronger effect = higher value.
Experiment [4] can be described thus: kinase inhibitors against Plasmodium liver-stage infection, cell-based, known kinase inhibitor set, luminescence, hepatoma host viability (AID 624392).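 Note: infected cells incubated roughly two days before readout.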 The settings on record: Plasmodium liver stage in hepatoma cells, luciferase luminescence, concentration not given here; liver cell % of control: measured here: host liver cell viability; parasite % of control: stronger effect = lower value.

The nature of experiment [5]: polyglutamine-triggered caspase-3 activation inhibitors, cell-based (AID 1583). The settings on record: polyglutamine-induced caspase-3 activation, cell assay; stronger effect = higher value;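 tested at 10 µM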.
Experiment [6] is described as follows: suppressors of polyQ aggregation in yeast, 75Q-TubU reporter (AID 1593). The settings on record: Yeast 75Q polyglutamine aggregation reporter.
A short description of experiment [7]: rescue of polyQ-huntingtin neuronal dysfunction in worms, whole organism, C. elegans mechanosensory neurons, N-terminal huntingtin (AID 1599). To be noted: touch response, stronger effect = higher value.
A short description of experiment [8]: inhibitors of mitochondrial cytochrome c release, biochemical, purified mitochondria (AID 1603).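 Note: mouse liver mitochondria challenged with calcium chloride; signal normalized to the plate average as 100%.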 The settings on record: stronger effect = lower value.
The nature of experiment [9]: inhibitors of polyQ protein aggregation (AID 1604). The settings on record: polyglutamine-induced protein aggregation inhibition assay; stronger effect = higher value; tested at 2.5 µM.
A short description of experiment [10]: enhancers of glutamate uptake in motor neurons, MN-1 cell line (AID 1612).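 Note: tested at 1 µM final; 0% = mean of DMSO vehicle wells on each plate; positive means more glutamate uptake than control and negative means less.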 To be noted: MN-1 motor neuron cells, stronger effect = higher value.
Experiment [11] in a line: suppressors of polyglutamine aggregation in yeast, 75Q-TubH (AID 1616). To be noted: S. cerevisiae 75Q-TubH polyglutamine aggregation suppression; stronger effect = higher value.
Experiment [12] is described as follows: phospholipid biosynthesis inhibitors in animal cells, primary screen, cell-based, LOPAC library, screen 4 (AID 1347384). To be noted: phospholipid biosynthesis inhibition screen, at 10 µM.
Experiment [13] can be described thus: modifiers of HSF1 nuclear foci, imaging, Selleck Cancer Library (AID 1347162; in the data active = plate-normalised HSF1 focus index below about 0.46). To be noted: human cells, at 10 µM; SSMD: measured here: HSF1 foci SSMD mean; cell count: measured here: cell number; plate-normalised HSF1 focus index: stronger effect = lower value.
Where [14] appears, read: stronger effect = lower value, cell number ratio, induced over uninduced.
Setting [15] is: measured here: relative caspase fold change +Dox/-Dox.
Where [16] appears, read: measured here: total cells with miR-34 induction, stronger effect = lower value.
Setting [17] is: measured here: total cells without miR-34 induction.

As usually defined, the viability is a read-out of living cells in per cent, often relative to untreated cells. The term inhibition denotes the change of the read-out against control, counted positive when it falls.

Several values for one entry are separate records, joined by “and”; a condition that tells them apart may be missing. Equal values may be shown once. For some of these results: Entries with a potency or affinity are not part of this list. Activity calls are given as the source filed them. Unless noted, the rule behind the calls is not given here.

For the compound `CC[C@H]1OC(=O)[C@H](C)[C@@H](OC2C[C@@](C)(OC)[C@@H](O)[C@H](C)O2)[C@H](C)[C@@H](O[C@@H]2O[C@H](C)C[C@H](N(C)C)[C@H]2O)[C@](C)(O)C[C@@H](C)/C(=N\OCOCCOC)[C@H](C)[C@@H](O)[C@]1(C)O` (some centres not stated), the parasite load remaining in experiment [1] was 75.3% (inactive). The viability in experiment [1] stood at 93.9%. Further, the fold change is 0.893 (inactive) in experiment [2] (setting [14]) and 1 in experiment [2] (setting [15]). For the same compound, the cell count in experiment [2] (setting [16]) is 9320; in experiment [2] (setting [17]) it was 10400.

On to `C[C@H]1c2cccc(O)c2C(O)=C2C(=O)C3(O)C(O)=C(C(N)=O)C(=O)[C@@H](N(C)C)[C@@H]3[C@@H](O)[C@@H]21` (some centres not stated), for which, in [3], the survival was 3.25 (inactive). The parasite load remaining in experiment [1] was 62.9% (inactive). Also, the viability in [1] was found to be 97.2%. Besides, the fold change in experiment [2] (setting [14]) is 0.641 (active); in [2] (setting [15]), 1.76. Moreover, the cell count is 4060 in experiment [2] (setting [16]) and 6330 in [2] (setting [17]).

For the compound `COc1ccc(CC(C)(N)C(=O)O)cc1OC` (configuration not stated), in experiment [3], the survival is 17 (inactive). For the same compound, the parasite load remaining in experiment [1] was 64.7% (inactive). Also, the viability in experiment [1] worked out at 74.8%. In addition, the fold change in experiment [2] (setting [14]) was 0.962 (inactive); in [2] (setting [15]), 0.938. Also, the cell count in [2] (setting [16]) turned out to be 9190; in experiment [2] (setting [17]), 9550.

Turning to `CCCCCCCCCCCCCCCC(=O)OCC(COP(=O)(O)O)OC(=O)CCCCCCCCCCCCCCC` (configuration not stated), the survival in experiment [3] is 95.5 (inactive). Further, the fold change was 0.922 (inactive) in experiment [2] (setting [14]) and 1.21 in experiment [2] (setting [15]). The figures for the cell count in [2] (setting [16]) and in experiment [2] (setting [17]) were 5850 and 6340, respectively.

As for `CCC(C)N1CCC2(CC1)N=c1c(c3c4c5c(C)c(O)c3c(O)c1=NC(=O)/C(C)=C/C=C/[C@H](C)[C@H](O)[C@@H](C)[C@@H](O)[C@@H](C)[C@H](OC(C)=O)[C@H](C)[C@@H](OC)/C=C/O[C@@](C)(O5)C4=O)N2` (some centres not stated), the parasite load remaining in [1] was 81.4% (inactive). The viability in experiment [1] came to 74.8%. For the same compound, the fold change in experiment [2] (setting [14]) was 0.966 (inactive); in [2] (setting [15]), 0.766. For the same compound, the cell count in experiment [2] (setting [16]) came to 8510; in experiment [2] (setting [17]), 8810.

Consider `COC(C)(C)CCCC(C)C/C=C/C(C)=C/C(=O)O` (configuration not stated), for which the survival in experiment [3] was 91.1 (inactive). Also, the fold change is 0.916 (inactive) in experiment [2] (setting [14]) and 0.969 in experiment [2] (setting [15]). The cell count amounted to 5680 in [2] (setting [16]) and 6210 in experiment [2] (setting [17]).

As to `CC(=O)N[C@@H]1[C@@H](O[C@H](C)C(=O)O)[C@H](O)[C@@H](CO)O[C@@H]1O`, the parasite load remaining in experiment [1] is 112% (inactive). Moreover, the viability in experiment [1] was 105%. The fold change in experiment [2] (setting [14]) is 0.861 (inactive); in experiment [2] (setting [15]), 1.06. In addition, the cell count in [2] (setting [16]) came out at 8610; in experiment [2] (setting [17]), 10000.

As to `O=c1cc(-c2ccc(O)cc2)oc2c(C3O[C@H](CO)[C@@H](O)[C@H](O)[C@H]3O)c(O)cc(O)c12` (some centres not stated), the survival in experiment [3] was 3.5 (inactive). Moreover, the parasite load remaining in experiment [1] is 96.7% (inactive). Further, the viability in experiment [1] was 101%. The fold change in experiment [2] (setting [14]) is 0.841 (inactive); in experiment [2] (setting [15]), 1.12. In addition, the cell count in [2] (setting [16]) stood at 8230; in [2] (setting [17]), 9780.

Regarding `CCCCCCCCCCCCC(O)C(=O)O` (configuration not stated), in [3], the survival is 71.7 (inactive). Also, the fold change was 0.965 (inactive) and 0.989 (inactive) in experiment [2] (setting [14]); 1.1 and 0.875 in [2] (setting [15]). Also, the cell count in experiment [2] (setting [16]) is 6110 and 6000; in experiment [2] (setting [17]), 6330 and 6060.

In the case of `c1ccc2c3c([nH]c2c1)[C@H]1C2CCC([C@@H]4CCCN[C@H]24)N1CC3` (some centres not stated), in experiment [1], the parasite load remaining is 89.2% (inactive). For the same compound, in experiment [1], the viability is 93.6%. Further, the fold change in experiment [2] (setting [14]) was 0.865 (inactive); in experiment [2] (setting [15]), 1.3. Further, the cell count in experiment [2] (setting [16]) worked out at 7540; in experiment [2] (setting [17]), 8710.

Take `CCC(=O)OC1(C(=O)CCl)[C@@H](C)C[C@H]2[C@@H]3CCC4=CC(=O)C=C[C@]4(C)[C@@]3(F)[C@@H](O)C[C@@]21C` (some centres not stated): the survival in experiment [3] is 2.5 (inactive). Besides, the parasite load remaining in experiment [1] was 141% (inactive). Also, the viability in [1] was determined as 94.7%. For the same compound, the figures for the fold change in experiment [2] (setting [14]) and in [2] (setting [15]) were 0.789 (inactive) and 1.5, respectively. Also, the results for the cell count in experiment [2] (setting [16]) and in experiment [2] (setting [17]) were 5850 and 7420, respectively.

`Oc1cc(O)c2c(c1)OC(c1ccc(O)c(O)c1)C(O)C2` (configuration not stated): the parasite load remaining in [1] is 64.2% (inactive). Moreover, the viability in [1] is 97%. In addition, the fold change was 0.908 (inactive) in experiment [2] (setting [14]) and 1.18 in experiment [2] (setting [15]). In addition, the values for the cell count in [2] (setting [16]) and in [2] (setting [17]) were 9500 and 10500, respectively.

`c1ccc(-c2[nH]ncc2-c2ccnc3ccccc23)nc1`: in experiment [4], the liver cell % of control was 101% and the parasite % of control was 63.9% (inactive).

`C=C1C(=O)O[C@@H]2C3OC3(C)CC/C=C(\C)CC[C@@H]12` (some centres not stated) returned an inhibition in experiment [5] of 14.3%. In experiment [6], this compound came in with a score of 0.94. The same compound came in with a rescue above control in [7] of 8.2. The cytochrome c release ratio in experiment [8] was found to be 0.54. The inhibition of aggregation in [9] came out at 93.6%. In experiment [10], the glutamate uptake change is -11%. For the same compound, the aggregation suppression score in experiment [11] is 0.572.

Take `Nc1ncnc2c1c(I)cn2C1OC(CO)C(O)C1O` (configuration not stated): the survival in experiment [3] was 7.5 (inactive).

For the compound `CCCCC/C=C\C=C\[C@@H](O)CCCCCCCC(=O)O`, in [3], the survival is 108 (inactive).

As to `CC[C@@H](CO)Nc1nc(NCc2ccccc2)c2ncn(C(C)C)c2n1`, in experiment [1], the parasite load remaining was 32.6% (inactive) and the viability worked out at 67.3%.

For the compound `CO/N=C(\C(=O)N[C@@H]1C(=O)N2C(C(=O)O)=C(CSc3nc(=O)c(=O)[nH]n3C)CSC12)c1csc(N)n1` (some centres not stated), the compound was called inactive in experiment [12].

With `N[C@H](C(=O)O)[C@H](O)c1ccc(O)c(O)c1`, the compound was classed as inactive in experiment [12].

Consider `COCCN1C2=C(C(=O)c3ccccc3C2=O)N(Cc2cnccn2)C1C` (configuration not stated), for which, in experiment [13], the SSMD stood at 2.27, the cell count was 6910 and the plate-normalised HSF1 focus index was 1.13 (inactive).

Take `COc1cc(C(=O)NC(=S)Nc2cccc(NC(=O)c3ccccc3)c2)cc(OC)c1OC`: in [13], the SSMD is 4.07, the cell count worked out at 6830 and the plate-normalised HSF1 focus index was 1.24 (inactive).

On to `CCOC(=O)c1ccc(C#Cc2ccc3c(c2)CC(C)(C)CS3)nc1`, for which, in [12], the outcome was inactive.

Take `C=CC1=C(C)c2cc3[nH]c(cc4nc(cc5[nH]c(cc1n2)c(C)c5CCC(=O)O)C(CCC(=O)O)=C4C)c(C)c3C=C`: the compound was called inactive in [12].

With `CO[C@H]1C[C@@H]2CC[C@@H](C)[C@@](O)(O2)C(=O)C(=O)N2CCCC[C@@H]2C(=O)OC([C@H](C)C[C@@H]2CC[C@@H](OC(=O)C(C)(CO)CO)[C@H](OC)C2)CC(=O)[C@H](C)/C=C(\C)[C@@H](O)[C@@H](OC)C(=O)[C@H](C)C[C@H](C)/C=C/C=C/C=C/1C` (some centres not stated), the compound was classed as inactive in experiment [12].

(Values after PubChem BioAssay.)
